Measurements published in PubChem BioAssay (NCATS).
“And” between values parts separate entries of the source, which are not always exact repeats. Equal values may be shown once. Results filed as inconclusive are left out. Entries that show only a call come without a potency. The source made the active and inactive calls. The call rests on the fitted dose curve; in most records, active means well fitted cell-killing curve with a large enough effect; inconclusive means small, poorly fitted or top-dose-only effect; inactive means flat fitted curve, though single readings scatter.

Assay: qHTS of pediatric cancer cell lines to identify multiple opportunities for drug repurposing: Primary screen for U-2 OS cells (AID 1347096); further: nearly all actives have a fitted effect of over 50% in size
Details: U-2 OS viability, CellTiter-Glo luminescence, 48 h; series mostly up to 46 µM; activity change, negative = cytotoxic: at the top concentration
Description: Drug repurposing or repositioning has been offered as a strategy for drug development in oncology programs. This approach has special potential for childhood cancers and other rare or orphan diseases, where the expected return on new drug development has been a disincentive to pharmaceuticals.
In this project we exploit the poly-pharmacology of drugs to discover new indications via phenotypic screening of a panel of 19 well-characterized cell lines derived from solid tumors seen in children and adolescents. The goal is to identify approved drugs with previously unrecognized anticancer properties that has the potential to reveal new mechanisms and biological processes involved in carcinogenesis or drug resistance. We employed a titration-based paradigm (quantitative high-throughput screening or qHTS), where all compounds were tested at multiple concentrations for their effect on cell viability. Concentration-response curves (CRCs) were derived directly from the primary screen, and both potency and efficacy values were used to identify compounds with robust bioactivity profiles. We screened the NIH Chemical Genomics Center (NCGC) Pharmaceutical Collection (NPC) and Mechanism Interrogation Plate (MIPE) small molecule collections of approved and investigational compounds against these cell lines; and measured metabolically active cells after 48 hours of compound treatment as a proxy for cell viability.
Assay Submitter: Nathalia J. Martinez, National Center for Advancing Translational Sciences, National Institutes of Health, Rockville, MD, USA; email: natalia.martinez@nih.gov
[1] Shen, M et al. Quantitative high-throughput phenotypic screening of pediatric cancer cell lines identifies multiple opportunities for drug repurposing. Oncotarget 2017 Dec 19;9(4):4758-4772. PMID 29435139.
The cells were obtained from University of North Carolina (UNC), Pediatric Preclinical Testing Program (PPT), and Coriell Institute (CI).
qHTS cell viability assay:
Cells were assayed in growth media at a density of 500-1,000 cells/well. Five microliters of cells were dispensed into 1,536-well, white, solid-bottom, TC-treated plates (Greiner Bio One) using a multidrop dispenser and incubated at 37 degrees C, 5% CO2, under a humidified atmosphere for 5 hours. Twenty-three nanoliters of compounds and controls (neutral control DMSO or positive control bortezomib at final concentration of 2.3 µM) were subsequently transferred by Kalypsys pintool. For primary screens, the MIPE collection was tested at 11-point dilutions (final concentrations range from 0.78 nM to 46 µM) and the NPC collection at 8-point dilutions (final concentrations range from 0.59 nM to 46 µM). Compounds tested in follow-up screens were assayed at 11-point dilutions. Cells were incubated for 48 hours, followed by addition of 3 µL of CellTiter-Glo (Promega). After a 15 min incubation at room temperature, samples were analyzed for luminescence intensity using a ViewLux High-throughput CCD imager equipped with clear filters.
Potency means the concentration at half of the fitted maximal effect.

Row | Structure (SMILES) | Potency | activity change, negative = cytotoxic
1 | O=c1c(O)c(-c2ccc(O)c(O)c2)oc2cc(O)cc(O)c12 | inactive | –
2 | O=c1[nH]cc(F)c(=O)[nH]1 | inactive | –
3 | CCN1CCCC1CNC(=O)c1cc(S(=O)(=O)CC)c(N)cc1OC (stereo not given) | inactive | –
4 | NC12CC3CC(CC(C3)C1)C2 | inactive | –
5 | Clc1ccc(C(c2ccccc2Cl)C(Cl)Cl)cc1 (stereo not given) | inactive | –
6 | C[C@H]1c2cccc(O)c2C(O)=C2C(=O)[C@]3(O)C(O)=C(C(N)=O)C(=O)[C@@H](N(C)C)[C@@H]3[C@@H](O)[C@@H]21 | inactive | –
7 | CC1(CN2CCC(n3c(=O)[nH]c4ccccc43)CC2)OCc2ccccc2-n2cccc21 (stereo not given) | inactive | –
8 | Cn1c(=O)c2c(ncn2C)n(C)c1=O | inactive | –
9 | OCCN(CCO)c1nc(N2CCCCC2)c2nc(N(CCO)CCO)nc(N3CCCCC3)c2n1 | – | -18.1% (inactive)
10 | CCCCc1oc2ccccc2c1C(=O)c1cc(I)c(OCCN(CC)CC)c(I)c1 | 7.43 µM (active) | –
11 | CCC1(C)CC(=O)NC1=O (stereo not given) | inactive | –
12 | Nc1nc2c(ncn2COC(CO)CO)c(=O)[nH]1 | – | 17.5% (inactive)
13 | O=C(CCCN1CCC(O)(c2ccc(Cl)cc2)CC1)c1ccc(F)cc1 | inactive | –
14 | COc1ccc(CCN(C)CCCC(C#N)(c2ccc(OC)c(OC)c2)C(C)C)cc1OC (stereo not given) | inactive | –
15 | Cc1cc(C(C)(C)C)cc(C)c1CC1=NCCN1 | inactive | –
16 | CN(CCOc1ccc(NS(C)(=O)=O)cc1)CCc1ccc(NS(C)(=O)=O)cc1 | inactive | –
17 | CC(C)Cc1ccc(C(C)C(=O)O)cc1 (stereo not given) | inactive | –
18 | CC(CCc1ccc(O)cc1)NCCc1ccc(O)c(O)c1 (stereo not given) | inactive | –
19 | COc1ccc2[nH]cc(CCNC(C)=O)c2c1 | inactive | –
20 | CCOC(=O)C(C)(C)Oc1ccc(Cl)cc1 | inactive | –

Row | Structure (SMILES) | Potency | activity change, negative = cytotoxic
21 | Cc1cnc(C(=O)NCCc2ccc(S(=O)(=O)NC(=O)NC3CCCCC3)cc2)cn1 | inactive | –
22 | CC(C)(C)C(=O)Oc1ccc(S(=O)(=O)Nc2ccccc2C(=O)NCC(=O)O)cc1 | inactive | –
23 | CN1C(C(=O)Nc2ccccn2)=C(O)c2ccccc2S1(=O)=O | inactive | –
24 | O=C1N(c2ccccc2)c2ccccc2C1(Cc1ccncc1)Cc1ccncc1 | inactive | –
25 | CS(=O)(=O)CCNCc1ccc(-c2ccc3ncnc(Nc4ccc(OCc5cccc(F)c5)c(Cl)c4)c3c2)o1 | 18.7 µM (active) | –
26 | O=C1c2c(O)ccc(O)c2C(=O)c2c(NCCNCCO)ccc(NCCNCCO)c21 | 18.7 µM (active) and 10.6 µM (active) | –
27 | COc1ccccc1OCCNCC(O)COc1cccc2[nH]c3ccccc3c12 (stereo not given) | inactive | –
28 | O=C(c1ccc(F)cc1)C1CCN(CCn2c(=O)[nH]c3ccccc3c2=O)CC1 | inactive | –
29 | CC(C(=O)O)c1cccc(C(=O)c2ccccc2)c1 (stereo not given) | inactive | –
30 | CC12CC3CC(C)(C1)CC(N)(C3)C2 | inactive | –
31 | CC[N+](CC)(CC)CCOc1cccc(OCC[N+](CC)(CC)CC)c1OCC[N+](CC)(CC)CC | inactive | –
32 | CC(C)C(=O)Nc1ccc([N+](=O)[O-])c(C(F)(F)F)c1 | inactive | –
33 | CN(Cc1cnc2nc(N)nc(N)c2n1)c1ccc(C(=O)N[C@@H](CCC(=O)O)C(=O)O)cc1 | – | 18.2% (inactive)
34 | CN(C)CCOC(c1ccccc1)c1ccccc1 | inactive | –
35 | Clc1ccc2nsnc2c1NC1=NCCN1 | inactive | –
36 | O=C(C1CCCCC1)N1CC(=O)N2CCc3ccccc3C2C1 (stereo not given) | inactive | –
37 | Nc1ccn([C@H]2CC[C@@H](CO)O2)c(=O)n1 | inactive | –
38 | Cc1cn([C@H]2C=C[C@@H](CO)O2)c(=O)[nH]c1=O | inactive | –
39 | CN1CCN2c3ccccc3Cc3ccccc3C2C1 (stereo not given) | inactive | –
40 | COc1ccccc1N1CCN(CC(O)COc2cccc3ccccc23)CC1 (stereo not given) | – | 16.8% (inactive)
